Test results as given in PubChem BioAssay (NCATS).
Records with an inconclusive call do not appear.

assay: qHTS for identification of novel therapeutic agents for treatment of microphthalmiaassociated transcription factor (MiT) renal cell carcinoma (RCC) (AID 1963991); settings: TFE3-RCC viability, CellTiter-Glo, 48 h; measured here: UOK124 Z-AUC; stronger effect = lower value
Method in brief: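 Viability of three TFE3-fusion renal carcinoma lines measured by CellTiter-Glo after 48 h treatment with each of 1912 compounds at 11 concentrations. Responses scaled between DMSO (100%) and empty wells (0%) before curve fitting.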

Row | SMILES | z-score
1 | CC[C@H]1OC(=O)[C@H](C)[C@@H](O[C@H]2C[C@@](C)(OC)[C@@H](O)[C@H](C)O2)[C@H](C)[C@@H](O[C@@H]2O[C@H](C)C[C@H](N(C)C)[C@H]2O)[C@](C)(O)C[C@H](C)C(=NOCOCCOC)[C@H](C)[C@@H](O)[C@]1(C)O | -0.315
2 | C[C@]12CCC3=C4CCC(=O)C=C4CC[C@@H]3[C@H]1CC[C@@]2(O)CC#N | 0.709
3 | C[C@@H](O)[C@H]1C(=O)N2C(C(=O)OCOC(=O)C(C)(C)C)=C(SC3CN(C4=NCCS4)C3)[C@H](C)[C@H]12 | -0.138
4 | COc1ccc(C=CC(=O)Nc2ccccc2C(=O)O)cc1OC | 1.48
5 | C[C@@H]1O[C@@H](O[C@H]2CC[C@@]3(C)[C@H](CC[C@@H]4[C@H]3C[C@@H](O)[C@]3(C)[C@@H](C5=CC(=O)OC5)CC[C@]43O)C2)C[C@H](O)[C@@H]1O[C@H]1C[C@H](O)[C@H](O[C@H]2C[C@H](O)[C@@H](O)[C@@H](C)O2)[C@H](C)O1 (stereo in doubt) | -1.68
6 | CO[C@H]1/C=C\O[C@@]2(C)Oc3c(C)c(O)c4c(O)c(c(C=NN5CCN(C6CCCC6)CC5)c(O)c4c3C2=O)NC(=O)C(C)=CC=C[C@H](C)[C@H](O)[C@@H](C)[C@@H](O)[C@@H](C)[C@H](OC(C)=O)[C@H]1C | -2.38
7 | CN(C)c1nc(Cc2ccc(NC(=O)c3ccc(C(F)(F)F)cc3)cc2)nc(N(C)C)c1CC(=O)O | 0.491
8 | CC1(C)[C@H]2CC[C@]3(C)[C@@H](C(=O)C=C4[C@@H]5C[C@@](C)(C(=O)O)CC[C@]5(C)CC[C@]43C)[C@@]2(C)CC[C@@H]1O | 0.724
9 | C[C@@H]1CCO[C@H]2Cn3cc(C(=O)NCc4ccc(F)cc4F)c(=O)c(O)c3C(=O)N12 | 0.941
10 | CN[C@H]1[C@@H](O[C@@H]2[C@H](O[C@@H]3[C@@H](O)[C@@H](O)[C@@H](N=C(N)N)[C@@H](O)[C@@H]3N=C(N)N)O[C@H](C)[C@@]2(O)C=O)O[C@@H](CO)[C@@H](O)[C@H]1O | 1.27
11 | O=C(O)C1=NC(C(=O)O)CC(C=CN2c3cc(O)c(OC4OC(CO)C(O)C(O)C4O)cc3CC2C(=O)O)=C1 (centres undefined) | 0.431
12 | COc1cc(C=CC(=O)O)ccc1O | 0.112
13 | CNC1[C@H](O)C(O[C@@H]2C(O)C(O[C@H]3O[C@H]([C@@H](C)NC)CC[C@H]3N)[C@@H](N)C[C@H]2N)OC[C@]1(C)O (some centres undefined) | 0.386
14 | CO[C@H]1C=CO[C@@]2(C)Oc3c(C)c(O)c4c(O)c(c(C=NN5CCN(C)CC5)c(O)c4c3C2=O)NC(=O)C(C)=CC=C[C@H](C)[C@H](O)[C@@H](C)[C@@H](O)[C@@H](C)[C@H](OC(C)=O)[C@H]1C | 2
15 | CCC=CC[C@H]1C(=O)CC[C@@H]1CC(=O)OC | 0.558
16 | CCCCCOC(=O)Nc1nc(=O)n([C@@H]2O[C@H](C)[C@@H](O)C2O)cc1F (some centres undefined) | 0.348
17 | CO[C@H]1O[C@@H]2O[C@@]3(C)CC[C@@H]4[C@@H](C)CC[C@@H]([C@H]1C)[C@@]24OO3 | 0.926

Row | SMILES | z-score
18 | CC(=O)OCC(=O)[C@@]12OC(C)(C)O[C@H]1C[C@H]1[C@@H]3C[C@H](F)C4=CC(=O)C=C[C@]4(C)[C@@]3(F)[C@@H](O)C[C@@]12C | 0.68
19 | O=C(c1ccc(C(=O)N2CCC(N3CCCC3)CC2)c(Nc2ccccc2)c1)N1CCC(N2CCCC2)CC1 | 1.07
20 | CCNC(=O)CCCC=CC[C@@H]1[C@H](C=CC(O)CCc2ccccc2)[C@@H](O)C[C@@H]1O (some centres undefined) | 0.311
21 | CCN1C[C@H](C)n2c(c(O)c3c(=O)n(Cc4ccc(F)c(Cl)c4)nc(C(=O)NC)c32)C1=O | 0.545
22 | N=C1SC(=Cc2ccc(-c3ccc4c(c3)C(=O)NC4=O)o2)C(=O)N1c1ccc(Br)cc1 | 0.836
23 | CC(C)=CCCC(C)=CCCC(C)=CCCC(C)=CCCC(C)=CCCC(C)=CCCC(C)=CCCC(C)=CCCC(C)=CCO | 0.571
24 | COc1cc(CNC(=O)CCCCC=CC(C)C)ccc1O | 0.406
25 | C[C@H](c1ccc(F)cc1CCCC(=O)O)N(c1cc(F)ccc1F)S(=O)(=O)c1ccc(Cl)cc1 | -0.0423
26 | CO[C@H]1/C=C\O[C@@]2(C)Oc3c(C)c(O)c4c(O)c(c5c(nc6cc(C)ccn65)c4c3C2=O)NC(=O)C(C)=CC=C[C@H](C)[C@H](O)[C@@H](C)[C@@H](O)[C@@H](C)[C@H](OC(C)=O)[C@H]1C | 1.17
27 | CC[C@]1(O)C[C@H]2CN(CCC3=c4ccccc4=N[C]3[C@@](C(=O)OC)(c3cc4c(cc3OC)N(C)[C@H]3[C@@](O)(C(N)=O)[C@H](O)[C@]5(CC)C=CCN6CC[C@]43[C@@H]65)C2)C1 | -1.02
28 | O=c1[nH]c(=O)n([C@H]2C[C@@H](O)[C@@H](CO)O2)cc1I | 0.166
29 | CCCCC[C@H](O)C=C[C@H]1[C@H](O)CC(=O)[C@H]1CCCCCCC(=O)O | 0.386
30 | C=CC[N+]1([C@H]2C[C@H]3[C@@H]4CC[C@H]5C[C@H](O)[C@@H](N6CCOCC6)C[C@]5(C)[C@@H]4CC[C@]3(C)[C@H]2OC(C)=O)CCCC1 | 0.675
31 | C[C@]12C=CC(=O)C=C1CC[C@@H]1[C@@H]2[C@@H](O)C[C@@]2(C)[C@@H]1CC[C@]2(O)C(=O)CO | 0.34
32 | COc1ccc2c(c1)CC[C@H]1[C@@H]2CC[C@]2(C)[C@@H](NCCCCCCN3C(=O)C=CC3=O)CC[C@H]12 | 0.647
33 | CCOC(=O)[C@H]1O[C@H]1C(=O)N[C@@H](CC(C)C)C(=O)NCCC(C)C | 0.357
34 | CC=C1C2C=C(C)CC1(N)c1ccc(=O)[nH]c1C2 (centres undefined) | 0.297
